Screening results (PubChem BioAssay)
Compounds with a hit are over-represented: about 2% of the library has one in this group of screens.
EP2 modulator – EP2 receptor (human) modulation. P43116. EP2-expressing cells, cAMP HTRF FRET, PGE2 co-stimulation. induction, % at 25 µM. 260,000 compounds, 0.83% hits. AID 940;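 active = compounds whose cAMP rise, as percent of the full-agonist control response, exceeds 60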;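 note: rat C6 glioma line stably carrying human EP2 under a CMV promoter; the protocol text gives 20 µM as final concentration; 100% = response of wells given 1 µM PGE2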
Target sequence (P43116 whole entry, looked up): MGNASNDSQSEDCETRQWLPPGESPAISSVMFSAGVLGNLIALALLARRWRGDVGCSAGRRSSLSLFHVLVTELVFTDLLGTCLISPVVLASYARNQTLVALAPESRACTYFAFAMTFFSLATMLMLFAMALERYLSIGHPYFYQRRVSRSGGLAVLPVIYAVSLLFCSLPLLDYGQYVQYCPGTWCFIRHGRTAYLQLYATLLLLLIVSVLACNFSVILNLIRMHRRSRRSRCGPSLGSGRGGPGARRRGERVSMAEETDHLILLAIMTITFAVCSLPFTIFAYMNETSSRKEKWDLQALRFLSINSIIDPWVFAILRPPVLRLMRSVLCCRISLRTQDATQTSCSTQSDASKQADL
S1P4 antagonist – blocks the human S1P4 receptor. O95977. S1P4-expressing cells, antagonist mode, reporter read-out. inhibition, % at 4.98 µM. 220,000 compounds, 0.26% hits. AID 1510; in the data active = inhibition above about 29%;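 note: 0% = wells stimulated with agonist and 100% = vehicle wells without agonist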
S1P3 antag – blocks the human S1P3 receptor. Q99500. CHO S1P3 NFAT-BLA reporter, FRET fluorescence, antagonist mode. inhibition, % at 4.98 µM. 170,000 compounds, 0.27% hits. AID 485;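 active = inhibition above the plate cutoff, the mean inhibition of test wells on that plate plus 3 SD, cut at about 28% in these data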;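 note: cells challenged with S1P at its EC80 of 0.8 µM; blue over green emission ratio from cleaved BLA substrate after 4 h stimulation; 0% = S1P-stimulated wells and 100% = unstimulated DMSO-only wells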
Target sequence (Q99500 whole entry, looked up): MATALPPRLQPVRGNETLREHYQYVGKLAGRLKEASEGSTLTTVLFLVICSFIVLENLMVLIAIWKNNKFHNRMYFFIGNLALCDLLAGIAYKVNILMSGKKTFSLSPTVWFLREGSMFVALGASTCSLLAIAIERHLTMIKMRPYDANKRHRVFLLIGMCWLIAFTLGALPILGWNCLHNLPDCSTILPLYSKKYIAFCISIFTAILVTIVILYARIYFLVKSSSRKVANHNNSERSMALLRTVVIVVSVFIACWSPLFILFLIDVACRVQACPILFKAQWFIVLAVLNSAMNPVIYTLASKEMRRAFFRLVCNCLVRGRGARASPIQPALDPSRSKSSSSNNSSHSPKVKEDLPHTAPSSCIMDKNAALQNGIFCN
PGE2 EP2 inh – EP2 receptor (human) inhibition; AID 1422; 260,000 compounds, 0.52% hits; P43116; C6 glioma cells expressing human EP2, cAMP TR-FRET; cells stimulated with saturating PGE2; inhibition, % at 25 µM;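 active = percent inhibition above 40 after rounding to a whole number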;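 note: rat C6 glioma host cells with rolipram phosphodiesterase inhibitor present; the protocol text gives 20 µM as final concentration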
S1P4 ag – agonists of human S1P4 receptor; O95977; S1P4-expressing cell line, agonist reporter assay; activation, % at 4.98 µM; 220,000 compounds, 0.35% hits; AID 1509; in the data active = activation above about 11%;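 note: 0% = DMSO vehicle and 100% = reference agonist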
EP2 cAMP induct – EP2 receptor cAMP induction, counter-screens negative; shares compounds with EP2 modulator; C6 glioma EP2 cells, cAMP HTRF induction; plus low (about EC15) PGE2 agonist; calls only at 20 µM (by protocol); 1,300 compounds, 47% hits; AID 1080;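 active = cAMP induction above 50% in the main assay while under 30% in all four parallel counter assays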;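 note: rat C6 glioma cells stably expressing human EP2 receptor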
Starred values were filed as active, the others as inactive; i = inactive; . = no result shown; + = active, no number; ! = not active in a repeat.

SMILES | EP2 modulator | S1P4 antagonist | S1P3 antag | PGE2 EP2 inh | S1P4 ag | EP2 cAMP induct
COCCN1CCN(C(=O)c2ncoc2-c2ccc(OC)c(OC)c2)CC1 | -2.6 | . | . | 6.1 | . | .
COC(=O)c1cc(-c2ccc3c(c2)OCO3)nc2ccccc12 | 68.0* | -10.0 | -24.3 | 16.2 | 1.1 | i
O=C(O)c1cccc(N/N=C/c2ccc(-c3ccccc3)cc2)c1 | -45.1 | -3.9 | -3.3 | 9.4 | -0.1 | .
COc1cccc(OCC(=O)Nc2ccccc2-c2ccccc2)c1 | 70.4* | -6.4 | -9.0 | 12.7 | 1.3 | +
COc1ccc(NC(=O)CSc2nnc(C3CCCCC3)n2N)cc1 | 11.2 | 5.3 | -1.9 | 3.9 | -0.2 | .
COc1ccc(N(Cc2ccccc2)S(=O)(=O)c2ccc(C)cc2)cc1 | 69.1* | -16.2 | -12.8 | 3.7 | 1.0 | +
COc1ccc(CNC(=O)c2sc3nc4ccc(C)cc4cc3c2N)cc1 | -59.0 | . | . | 13.2 | . | .
Cc1ccc(NS(=O)(=O)c2ccc(NC(=O)c3cccs3)cc2)c(C)c1 | -21.1 | -6.7 | 5.4 | 3.2 | 1.9 | .
Cc1cccc(OCCCC(=O)N2CCCc3ccccc32)c1C | 81.8* | -8.5 | . | 6.6 | 2.0 | +
CC(C)n1c(=O)n(CC(=O)NC2CCCCC2)c2cccnc21 | 3.1 | . | . | . | . | .
Cc1cccc(Oc2sc(C(=O)c3ccccc3)c(N)c2C#N)c1 | 72.0* | -2.9 | . | 7.7 | 0.1 | i
CCc1ccc(-n2nnnc2SCC(=O)Nc2nnc(CC)s2)cc1 | 8.9 | . | . | 10.3 | . | .
CCc1c(C)[nH]c2c(OC)cccc2c1=O | -19.2 | . | . | 12.8 | . | .
O=c1cc(N2CCCCC2)c(-c2ccccc2)nn1Cc1ccccc1Cl | 70.1* | 3.9 | . | 3.4 | -0.5 | +
CCCCNC(=O)CC1Nc2ccccc2NC1=O (centres undefined) | 21.0 | -4.0 | -42.4 | 10.7 | 1.9 | .
COc1ccc(C2(C(=O)N3CCC(Cn4nc(-c5ccco5)ccc4=O)CC3)CC2)cc1 | -28.8 | . | . | . | . | .
Cc1ccc(C)c2[nH]c(=O)c(CN(CCCO)C(=O)Nc3ccccc3Cl)cc12 | 17.4 | . | . | 6.6 | . | .
CC(C)Cn1cnc2c(Sc3c([N+](=O)[O-])ncn3C)nc(N)nc21 | 11.8 | . | . | 7.7 | . | .
CC(C)(Oc1ccc(Cl)cc1)C(=O)N(Cc1ccccc1)c1ccccn1 | 68.5* | -12.1 | -7.3 | 6.7 | -0.3 | +
Cc1cc(C)c(C)c(Cn2c(CO)nc3ccccc32)c1C | 80.4* | -20.7 | . | 4.9 | -1.1 | +
Clc1nssc1=Nc1ccc(Br)cc1 | -90.3 | -7.9 | -2.2 | 9.7 | 0.8 | .
Cc1noc(C)c1CSc1ncnc2sc(C)c(C)c12 | 62.9* | -15.4 | -38.1 | 5.7 | 0.3 | +
Cc1ccc(/C=N/N(Cc2ccccc2)c2ccccc2)o1 | 69.1* | -2.0 | 5.2 | 6.3 | 4.1 | +
CCOC(=O)c1c(-c2ccccc2)oc2ccc(OC)cc12 | 68.8* | -2.3 | . | 20.9 | -0.1 | +
COc1cc2c(cc1OC)-c1cc(Nc3ccc4c(c3)OCCO4)nc(=O)n1CC2 | 55.9 | -20.0 | 9.6 | 12.7 | -0.6 | i
SMILES | EP2 modulator | S1P4 antagonist | S1P3 antag | PGE2 EP2 inh | S1P4 ag | EP2 cAMP induct
CS(=O)(=O)N(CC(=O)N1CCCCC1)c1cccc(Cl)c1Cl | -4.8 | . | . | 9.9 | . | .
CC(=O)Nc1cc2c(cc1NC(=O)c1ncoc1-c1ccc(F)cc1)OCCO2 | -33.8 | . | . | 3.4 | . | .
COc1cc(-c2nc(-c3cccc(C(F)(F)F)c3)no2)cc(OC)c1OC | 72.3* | -0.9 | . | 7.1 | -0.1 | +
COC(=O)C(C)Sc1ncnc2c1nnn2-c1ccc(F)cc1 (centres undefined) | 56.4 | -2.1 | -25.1 | -1.6 | 1.1 | i
COc1ccc(C(=O)Nc2sc3c(c2C#N)CCC3)cc1Cl | 3.0 | . | . | 10.1 | . | .
CCC1c2ccsc2CCN1Cc1ccc(OC)c(OCCOC)c1 (centres undefined) | 13.3 | . | . | -1.5 | . | .
CCOC(=O)C1=C(C)N(C)C(C)=C(C(=O)OCC)C1c1ccccc1 | 66.8* | -14.8 | . | 10.5 | 0.4 | +
COc1cc(C)c(C(=O)Oc2cc(C)c(C(=O)O)c(O)c2C)c(OC)c1C | 54.6 | 14.7 | -21.2 | 7.8 | 0.0 | i
Cc1ccc(Cl)cc1S(=O)(=O)N1CCC(C(=O)NCc2cccs2)CC1 | -70.2 | . | . | 11.8 | . | .
CC(C)(C)c1ccc(C(=O)N2CCC(C(=O)NC3CCCCC3)CC2)cc1 | 15.0 | . | . | 19.3 | . | .
C/C(=N\O)C(=O)OC1CC(C)CCC1C(C)C (centres undefined) | 58.5 | -7.1 | 13.2 | 1.4 | 1.1 | +
Oc1c(Cl)cc(Cl)cc1Sc1cc(Cl)cc(Cl)c1O | 76.3*! | -1.0 | -3.9 | 21.2 | 0.2 | i
CN(C)c1ccc(C(=O)CC2(O)C(=O)Nc3ccc(Br)cc32)cc1 (centres undefined) | -38.2 | . | . | 5.6 | . | .
Cc1ccc(CN(CCCn2ccnc2)Cc2cnn(-c3ccccc3)c2)o1 | 12.0 | . | . | 3.2 | . | .
O=C(Nc1ccc(Cl)cc1)c1csc(-c2ccncc2)n1 | -29.0 | -3.0 | 5.5 | 7.4 | -0.9 | .
CCOC(=O)/C(N=Nc1c(Br)cc(Br)cc1Br)=C(\C)O | 68.3* | 7.1 | . | 7.6 | 0.9 | i
CC(C)CC(NC(=O)c1ccccn1)c1nc2cccnc2n1C(C)C (centres undefined) | 15.6 | . | . | . | . | .
CCc1nn(CC(=O)NCc2ccccc2OC)c(=O)c2cc3sccc3n12 | -17.7 | . | . | . | . | .
O=C(O)c1cccc(NN=C2c3ccccc3-c3ccccc32)c1 | 75.3* | 3.2 | -9.0 | 2.6 | 0.1 | i
C=CCSc1nc2ccccc2c(=O)n1Cc1ccccc1 | 71.5* | -9.4 | -8.7 | 9.9 | -0.1 | +
COc1cc2c(cc1OC)-c1cc(N3CCCc4ccccc43)nc(=O)n1CC2 | 61.5* | -17.8 | 38.0 | 7.4 | 2.8 | i
COc1cc(C2C(C#N)=C(N)Oc3n[nH]c(C)c32)ccc1OCC(=O)Nc1ccc(F)cc1 (centres undefined) | -62.2 | . | . | 4.1 | . | .
COc1cccc2[nH]c3c(N4CC(C)CC(C)C4)ncnc3c12 (centres undefined) | 90.0* | -34.3 | . | . | -0.2 | +
Cc1cccc(NC(=S)N2C3CCCC2CC(NC(=O)C2CC2)C3)c1C (centres undefined) | -35.3 | . | . | 11.1 | . | .
CCc1cc(C(=O)OC)c(NC(=O)CC2NCCNC2=O)s1 (centres undefined) | 8.9 | -2.2 | -12.3 | 3.9 | -1.0 | .
CS(=O)(=O)N(Cc1ccccc1)c1ccccc1C(=O)Nc1ccccc1C(=O)NCc1ccco1 | 87.9* | 9.4 | . | 8.2 | -1.3 | +
C=C(C)Cn1c(C)cc(C)c(S(=O)(=O)c2cccc(C)c2)c1=O | 90.0* | -17.4 | 14.7 | 5.6 | 0.2 | +
CCn1c(=O)oc2cc(S(=O)(=O)NC3C4CCCCC43)c(Cl)cc21 (centres undefined) | -70.5 | . | . | 6.8 | . | .
CSc1nc(-c2ccc(Cl)cc2)nn1S(=O)(=O)c1ccccc1 | 85.0* | -14.5 | . | 13.1 | -0.9 | +
Cc1ccc(C)c2nc(SCC(=O)Nc3ccc(F)cc3)c(C#N)cc12 | 22.1 | . | . | 23.2 | . | .
